In article PMC11062922 (Nature Chemical Biology, 2023) one finds potency estimated from few doses data, which are given here for 21 compounds.

Where two headings read alike, the source gives them in different places.

Holding throughout (parameters): species or system human, MV4-11 + K-562 + COLO205 + SK-N-BE2 + OVCAR-8
One test relates to CDK6. Particulars: read-out: apparent Kd; compound concentrations: 100 nM and 1000 nM (sheet 'Samples'), CATDS: 3.7997833467257401E-2; n = 1.
A further test deals with ILK. Particulars: read-out: apparent Kd; compound concentrations: 100 nM and 1000 nM (sheet 'Samples'), CATDS: 4.6551408852927599E-2; n = 1.
A further test has as its system GRK6. Particulars: read-out: apparent Kd, compound concentrations: 100 nM and 1000 nM (sheet 'Samples'), n = 1.
In another test the test system is MYLK3. Particulars: read-out: apparent Kd, compound concentrations: 100 nM and 1000 nM (sheet 'Samples'), n = 1.
A further test has as its system TAOK2. Particulars: read-out: apparent Kd, n = 1.
The next test concerns ULK1. Particulars: read-out: apparent Kd, n = 1.
In a further test the test system is PIK3C3. Conditions: read-out: apparent Kd, n = 1.
For a further test, the system named is ERN2. Conditions: read-out: apparent Kd, compound concentrations: 100 nM and 1000 nM (sheet 'Samples'), n = 1.
Another test concerns MELK. Conditions: read-out: apparent Kd, n = 1.
Another test relates to ULK3. Conditions: read-out: apparent Kd, n = 1.
The next test deals with ERN1. Particulars: read-out: apparent Kd; compound concentrations: 100 nM and 1000 nM (sheet 'Samples'), CATDS: 1.5593168360276599E-2; n = 1.
In the next test the test system is MAP4K1. Particulars: read-out: apparent Kd; compound concentrations: 100 nM and 1000 nM (sheet 'Samples'), CATDS: 1.9870950610889799E-2; n = 1.
The subject of another test is PRKX;PRKY. Conditions: read-out: apparent Kd, compound concentrations: 100 nM and 1000 nM (sheet 'Samples'), n = 1.
A further test deals with FECH. Conditions: read-out: apparent Kd, compound concentrations: 100 nM and 1000 nM (sheet 'Samples'), n = 1.
Another test has as its system IKBKE. Conditions: read-out: apparent Kd; compound concentrations:100 nM and 1000 nM (sheet 'Samples'); n = 1.
In a further test the test system is ICK. Particulars: read-out: apparent Kd; compound concentrations: 100 nM and 1000 nM (sheet 'Samples'), CATDS: 0.109854156237019; n = 1.
The test system of another test is ATM. Particulars: read-out: apparent Kd; compound concentrations: 100 nM and 1000 nM (sheet 'Samples'), CATDS: 2.5456508312119999E-2; n = 1.
A further test concerns FER. Particulars: read-out: apparent Kd, n = 1.
The subject of another test is RPS6KA6. Conditions: read-out: apparent Kd, n = 1.
For another test, the system named is CSNK1E. Conditions: read-out: apparent Kd; compound concentrations:100 nM and 1000 nM (sheet 'Samples'); n = 1.
Setting [1] is: compound concentrations:100 nM and 1000 nM (sheet 'Samples').

Regarding `COc1ccc(Nc2nccc(N3CCC(NC(=O)Nc4ccc5c(c4)OCO5)C3)n2)cc1` (stereo not shown) [GSK1379745A], the potency estimated from few doses with CDK6 was 1.68 µM; with ILK, 1.11 µM.

For the compound `Cl.Cl.Cl.c1ccc(Oc2ccc(Nc3ccnc4cc(-c5ccc(CN6CCNCC6)o5)ccc34)cc2)nc1.c1ccc(Oc2ccc(Nc3ccnc4cc(-c5ccc(CN6CCNCC6)o5)ccc34)cc2)nc1` [GW567142A], the potency estimated from few doses with GRK6 (CATDS: 1.87269868098595E-2) is 1.43 µM; in the test on MYLK3 (CATDS: 1.6491067951183699E-2), 2.32 µM.

With `CN1C(=O)c2ccccc2N(C)c2nc(Nc3cnn(C4CCNCC4)c3)ncc21` [XMD-17-51], the potency estimated from few doses is 0.0424 µM with TAOK2 (compound concentrations: 100 nM and 1000 nM (sheet 'Samples'), CATDS: 5.5086775745804402E-2); 0.0455 µM in the test with ULK1 (compound concentrations: 100 nM and 1000 nM (sheet 'Samples'), CATDS: 5.3093581497725799E-2).

Turning to `CCc1nc(-c2cccc(N(C)S(=O)(=O)c3ccccc3)c2)c(-c2ccnc(Nc3ccc(N4CCN(C(C)=O)CC4)nc3)n2)s1` [GSK1645895A], the potency estimated from few doses in the test on PIK3C3 (compound concentrations: 100 nM and 1000 nM (sheet 'Samples'), CATDS: 0.15936807020930999) is 1.34 µM.

With `O=C1N=C(NCCc2cccc(F)c2)S/C1=C\c1ccc2ncccc2c1` [RO4508344-000], in the test on ERN2 (CATDS: 7.9069869208326996E-2), the potency estimated from few doses is 1.66 µM.

Regarding `CC(C)c1cc(-c2ccc3c(N)n[nH]c3c2)nc(N)n1` [GSK2250882A], in the test with MELK (setting [1]), the potency estimated from few doses was 1.3 µM.

For `Cc1cccc(-c2cc(-c3c[nH]nc3-c3ccccn3)ccn2)c1` [GW679395X], the potency estimated from few doses with ULK3 (setting [1]) is 1.45 µM.

In the case of `CC(C)c1nc(-c2cccc(NS(=O)(=O)c3ccccc3)c2)c(-c2ccnc(Nc3ccc4c(c3)CN(C)CC4)n2)s1` [GSK1649598A], the potency estimated from few doses with ERN1 was 0.758 µM; with ERN2 (CATDS: 3.39417380215319E-2) it was 0.124 µM; in the test with MAP4K1, 0.381 µM; in the test with TAOK2 (compound concentrations: 100 nM and 1000 nM (sheet 'Samples'), CATDS: 1.5717541572097499E-2), 0.739 µM.

`O=C1N=C(NCc2ccccc2)S/C1=C\c1ccc2ncccc2c1` [RO4442080-000]: the potency estimated from few doses is 1.93 µM in the test with MYLK3 (CATDS: 7.9842207059825906E-2) and 0.835 µM with PRKX;PRKY (CATDS: 0.10891085030607001).

Regarding `O=C1N=C(NCCc2cccc(Cl)c2)S/C1=C\c1ccc2ncccc2c1` [RO4509201-000], the potency estimated from few doses with FECH (CATDS: 5.2952837559238602E-2) is 2.08 µM.

`CCn1cc(-c2ccnc3[nH]c(-c4cccc(CN(C)C)c4)cc23)c(-c2ccc(NC(=O)N(C)C)cc2)n1` [GSK1070916]: the potency estimated from few doses with IKBKE was 1.96 µM; with PIK3C3 (setting [1]) it was 1.5 µM.

On to `Cn1cc(C2=C(c3cn(CCCO)c4ccccc34)C(=O)NC2=O)c2ccccc21` [RO0317377-000], for which the potency estimated from few doses in the test on ICK is 1.46 µM.

In the case of `COc1cc(Nc2ccnc3cc(-c4ccncc4)ccc23)cc(OC)c1OC.Cl` [GW494610A], the potency estimated from few doses in the test on FECH (CATDS: 2.4367792327904599E-2) was 1.07 µM.

As for `O=C1N=C(NCC(CO)c2ccccc2)S/C1=C\c1ccc2ncccc2c1` (stereo not shown) [RO4582641-000], in the test with PRKX;PRKY (CATDS: 6.1310776599809498E-2), the potency estimated from few doses was 1.91 µM.

Take `CCN(CC)CCOc1ccc(Nc2ncc3cc(-c4c(Cl)cccc4Cl)c(=O)n(C)c3n2)cc1` [SB-601273]: in the test on TAOK2 (setting [1]), the potency estimated from few doses was 1.15 µM.

`O=C1N=C(NCc2cccs2)SC1Cc1ccc2ncccc2c1` (stereo not shown) [RO4629078-000]: the potency estimated from few doses in the test on ATM is 0.123 µM; with FER (compound concentrations: 100 nM and 1000 nM (sheet 'Samples'), CATDS: 1.87753699623531E-2), 0.195 µM; in the test on GRK6 (CATDS: 8.7219841617169405E-3) it was 0.974 µM; with MELK (compound concentrations: 100 nM and 1000 nM (sheet 'Samples'), CATDS: 7.0296492391178304E-3) it was 2.19 µM; in the test on MYLK3 (CATDS: 7.0392832090842503E-3) it was 2.17 µM; with PRKX;PRKY (CATDS: 7.8908157683285005E-3) it was 1.35 µM. The potency estimated from few doses with RPS6KA6 (compound concentrations: 100 nM and 1000 nM (sheet 'Samples'), CATDS: 1.4576364077707399E-2) was 0.301 µM; in the test with ULK1 (compound concentrations: 100 nM and 1000 nM (sheet 'Samples'), CATDS: 1.26661320847058E-2), 0.394 µM; in the test with ULK3 (compound concentrations: 100 nM and 1000 nM (sheet 'Samples'), CATDS: 7.6579624487381603E-3), 1.51 µM.

In the case of `CN(C)Cc1ccc(-c2ccc3c(Nc4ccc(Oc5ccccn5)cc4)ccnc3c2)o1` [GW567148X], the potency estimated from few doses is 0.568 µM in the test with FER (compound concentrations: 100 nM and 1000 nM (sheet 'Samples'), CATDS: 2.46743192274099E-2); 0.847 µM in the test with RPS6KA6 (compound concentrations: 100 nM and 1000 nM (sheet 'Samples'), CATDS: 2.11191304038983E-2).

For `Nc1nc(N)c2nc(-c3ccccc3)[nH]c2n1` [SKF-12778], the potency estimated from few doses in the test with ULK3 (setting [1]) was 1.14 µM.

Consider `COc1cc2ncn(-c3cc(OCCCc4ccccc4)c(C(N)=O)s3)c2cc1OC` [GSK205189A], for which the potency estimated from few doses was 0.0551 µM in the test with FER (setting [1]) and 0.907 µM with RPS6KA6 (setting [1]).

`Fc1ccc(-c2c(-c3ccncc3)[nH]c3nccnc23)cc1` [RO1155697-000]: the values for the potency estimated from few doses in the test on CSNK1E and in the test on ULK1 (setting [1]) were 0.0528 µM and 1.52 µM, respectively.

With `CN1CCc2ccc(Nc3nccc(-c4c(-c5cccc(NC(=O)c6c(F)cccc6F)c5)nc5ccccn45)n3)cc2C1.Cl` [GSK1010829B], the potency estimated from few doses in the test on TAOK2 (compound concentrations: 100 nM and 1000 nM (sheet 'Samples'), CATDS: 3.64108611477112E-2) was 1.17 µM.
